Consider 27 molecules from the supplement of paper PMC12532568.

Where a name gives a salt, the structure may show the parent alone.

For the assay, the system named is Danio rerio larvae Tg(actc1b:ZsGreen-LC3), 3 dpf. Briefly: LC3 puncta relative area vs vehicle, without NH4Cl (log2 fold change); higher = more autophagosomes. The note with it: 10 µM; treatment time 16 h; NH4Cl: none. As for the experimental part:
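Transgenic Tg(actc1b:ZsGreen-map1lc3) zebrafish larvae (2 dpf) were treated for 16 h with Tocris library compounds at 10 µM (n = 12 larvae per compound). Skeletal-muscle LC3 puncta area relative to body area was measured by high-content confocal imaging before and after 4 h of 100 mM NH4Cl (autophagic flux), normalised to vehicle (DMSO), and reported as log2 fold change.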
`NC(C(=O)O)c1nn[nH]n1` (racemic) [(RS)-(Tetrazol-5-yl)glycine]: the “LC3 puncta (log2)” value came out at 0.24. Next, `Oc1ccc2c3c1O[C@H]1c4[nH]c5ccccc5c4C[C@@]4(O)[C@@H](C2)N(CC2CC2)CC[C@]314` [Naltrindole hydrochloride]: 0.245; `c1ccc(CC(c2ccccc2)N2CCCCC2)cc1` (configuration not stated) [(?)-1-(1,2-Diphenylethyl)piperidine maleate]: 0.167. Next, `O=C(O)Cc1cccnc1C(=O)O` [Homoquinolinic acid]: -0.131; `Oc1ccc2c3c1O[C@H]1c4c(c5ccccc5n4Cc4ccccc4)C[C@@]4(O)C(C2)N(CC2CC2)CC[C@]314` [N-Benzylnaltrindole hydrochloride]: 0.458; `c1ccc2nc(N3CCNCC3)ccc2c1` [Quipazine dimaleate]: 0.115. Next, `COc1ccc(C(=O)N2CCCC2=O)cc1` [Aniracetam]: 0.228; `c1ccc(C2CNCc3ccccc32)cc1` (configuration not stated) [4-Phenyl-1,2,3,4-tetrahydroisoquinoline hydrochloride]: 0.365; `CC(=O)NCCc1c[nH]c2ccccc12` [N-Acetyltryptamine]: -0.161. Take `C=C(C)[C@H]1CN[C@H](C(=O)O)[C@H]1CC(=O)O` [Kainic acid]: the “LC3 puncta (log2)” value came out at 0.377. For `Fc1ccc(C(OCCN2CCN(CCCc3ccccc3)CC2)c2ccc(F)cc2)cc1` the value was 0.491; for `Cc1onc(O)c1CC(N)C(=O)O` (racemic), -0.391. In the case of `CN1C(=O)CCS(=O)(=O)C1c1ccc(Cl)cc1` (configuration not stated) [Chlormezanone], the “LC3 puncta (log2)” value is -0.0101. Next, `c1ccc2c(c1)[I+]c1ccccc1-2` [Diphenyleneiodonium chloride]: 0.217. Next, `Cc1cc(C)cc(C(=O)OC2C[C@H]3CC[C@@H](C2)N3C)c1` (some centres not stated) [Tropanyl-3,5-dimethylbenzoate]: 0.0365; `O=C(CCCN1CCC2(CC1)C(=O)N(Cc1cccc(F)c1)CN2c1ccccc1)c1ccc(F)cc1` [3'-Fluorobenzylspiperone maleate]: 0.503; `Fc1ccc(C(OCCN2CCN(C/C=C/c3ccccc3)CC2)c2ccc(F)cc2)cc1`: 0.527. Next, `C=CCN1C[C@H](C)N([C@H](c2ccc(C(=O)N(CC)CC)cc2)c2cccc(OC)c2)C[C@H]1C`: 0.784; `O=C1CCCN1CC#CCN1CCCC1` [Oxotremorine sesquifumarate]: -0.285; `c1ccc2sc(C3(N4CCCCC4)CCCCC3)cc2c1` [BTCP maleate]: 0.288. On to `N[C@@]1(C(=O)O)CC[C@@H](C(=O)O)C1`, for which the “LC3 puncta (log2)” value was 0.259.

With `Cn1cnc(CCN)c1` [N?-Methylhistamine dihydrochloride], the “LC3 puncta (log2)” value turned out to be 0.287.

For `Cc1[nH]c2ccc(O)cc2c1CCN` [2-Methyl-5-hydroxytryptamine hydrochloride], the “LC3 puncta (log2)” value was -0.132. `N=C(NCc1ccc(Cl)cc1)SCCCc1c[nH]cn1` [Clobenpropit dihydrobromide]: the “LC3 puncta (log2)” value was 0.454. Next, `CO[C@]12C[C@@H](COC(=O)c3cncc(Br)c3)CN(C)[C@@H]1Cc1cn(C)c3cccc2c13` [Nicergoline]: 0.51. For `CN1C[C@H](CNC(=O)OCc2ccccc2)C[C@@H]2c3cccc4c3c(cn4C)C[C@H]21` [Metergoline] the value was 0.0502; for `NCC(CS(=O)(=O)O)c1ccc(Cl)cc1` (configuration not stated) [Saclofen], -0.022.
